From ChEMBL document CHEMBL3988442, “University of Dundee, Small-Polar-MMV Screening Library” (2021)
The campaign covered roughly 48,000 compounds. About 13,000 (27%) showed an effect of 50% or more. The list shows a part of the results.

The compounds below were run on Wolbachia pipientis (assay: Anti-Wolbachia Cell-Based Screen). Settings: 5 µM.
Assay type: functional
Parameters: scale not given: in the data most compounds retested in dose-response had high values

Going from `COCCn1cc(C(=O)N2CCCC2c2cccc(C)c2)ccc1=O` (stereo unspecified) to `COCC1CCCN(C(=O)c2cc(Cn3ccc4ccccc43)[nH]n2)C1` (stereo unspecified), the “Percent Effect” value falls from 1.918% to -4.391%.

First: CCC(CC)C(O)CNC(=O)Nc1cccc(-c2nccn2C)c1 (stereo unspecified)
Second: Cn1ccnc1-c1cccc(NC(=O)NCCCO)c1
The “Percent Effect” value of the first is higher: 17.02% for the first, -3.437% for the second.

Compared with `CCn1nnnc1-c1cccc(NC(N)=O)c1`, `CC[C@@H](C)[C@@H](N)C(=O)Nc1cccc(-c2cnc(N)nc2)c1` is higher in “Percent Effect” value: 11.47% for the first, 118.7% for the second.

Going from `CCC(C)NS(=O)(=O)Cc1cccc(NC(=O)C(C)C)c1` (stereo unspecified) to `CC[C@@H](C)[C@@H](N)C(=O)Nc1cccc(-c2cnc(N(C)C)nc2)c1`, the “Percent Effect” value rises from -6.422% to 111.5%.

Compared with `CN(C)c1ncc(NC(=O)c2cccc(Nc3cnn(C)c3)c2)cn1`, `CN(C)c1ncc(-c2c(-c3ccccc3)ncn2C(CO)C(=O)O)cn1` (stereo unspecified) is lower in “Percent Effect” value: -2.232% for the first, -11.25% for the second.

Going from `CC[C@@H](C)[C@@H](N)C(=O)Nc1cccc(-c2cnc(N(C)CCO)nc2)c1` to `CC[C@@H](C)[C@@H](N)C(=O)Nc1cccc(-c2cnc(NCCO)nc2)c1`, the “Percent Effect” value rises from 118.1% to 122.5%.

Compared with `CC(NC(N)=O)C(=O)Nc1ccc(OCc2cccc(F)c2)c(F)c1` (stereo unspecified), `Cc1ccc(C)c(OC(C)C(=O)Nc2cccnc2)c1` (stereo unspecified) is lower in “Percent Effect” value: -7.991% for the first, -35.64% for the second.

Compared with `CCC(Nc1cccc(OC)c1)C(=O)N(CCO)Cc1nccs1` (stereo unspecified), `CCN(C(=O)NCc1ncc(C)c(OC)c1C)C(C)c1cccnc1` (stereo unspecified) is lower in “Percent Effect” value: -9.396% for the first, -16.66% for the second.

First: O=C(NCCc1nnc2n1CCCCC2)N1CCC2(CCCC2)CC1
Second: CCNC(=O)N1CCC2(CC1)CCn1c(-c3ccccc3)cnc12
The “Percent Effect” value of the first is higher: -8.228% for the first, -10.02% for the second.

First: O=C(CN1CCN(c2ccnc3c(F)ccc(F)c23)CC1)N1CCCC1
Second: FC(F)(F)CCc1ccnc(N2CCN(Cc3ccncc3)CC2)n1
The “Percent Effect” value of the first is lower: -6.623% for the first, -2.758% for the second.

First: CCc1nnc2n1CCN(CC(=O)Nc1sccc1C#N)C2
Second: CCc1nnc2n1CCN(CCC(=O)Nc1sccc1C#N)C2
The “Percent Effect” value of the first is lower: 8.043% for the first, 88.78% for the second.

Compared with `CCc1nnc2n1CCN(CCC(=O)Nc1cc(C)on1)C2`, `CC(C)c1nnc2n1CCN(CCC(=O)Nc1sccc1C#N)C2` is higher in “Percent Effect” value: -8.821% for the first, 103.7% for the second.

Compared with `CC(C)c1nnc2n1CCN(CC(=O)Nc1nncs1)C2`, `CC(C)c1nnc2n1CCN(CC(=O)Nc1sccc1C#N)C2` is lower in “Percent Effect” value: 3.103% for the first, -2.717% for the second.

Compared with `CCc1c(C)sc2ncnc(N3C[C@H](O)[C@@H](N4CCCC4)C3)c12`, `COCC(=O)N1CC[C@]2(O)CCN(Cc3cccnc3OC)C[C@@H]2C1` is higher in “Percent Effect” value: 10.47% for the first, 17.33% for the second.

Compared with `O=C(NCCN1CCNCC1)c1nc2ccccc2c(=O)[nH]1`, `Cl.O=C(NCCn1nc(C2CCNC2)c2cccnc21)c1ccccc1` (stereo unspecified) is higher in “Percent Effect” value: -2.833% for the first, 112% for the second.

Compared with `O=C(NCCn1nc2ccccn2c1=O)c1cc(C2CC2)[nH]n1`, `Cl.O=C(NCCn1nc(C2CCNC2)c2cccnc21)c1ccccn1` (stereo unspecified) is higher in “Percent Effect” value: 7.505% for the first, 108.3% for the second.

Going from `O=C(NCCCc1nnc2ccccn12)c1ccccc1C1CCNC1` (stereo unspecified) to `O=C(NCc1cnn2cccnc12)c1cccc(CC2CCNCC2)c1`, the “Percent Effect” value rises from 3.583% to 4.069%.

Going from `Cc1nc(C)n(CC2CCCCN2CC(=O)N(C)Cc2ccco2)n1` (stereo unspecified) to `Cc1nc2ccccc2n1Cc1cc(C(=O)N(C)C2CCOCC2)no1`, the “Percent Effect” value rises from -3.611% to 169.5%.

First: O=C(c1cc(C2CC2)nc2onc(-c3ccccc3)c12)N1CCOCC1
Second: O=C(c1cc(C2CC2)nc2onc(-c3ccccc3)c12)N1CC[C@H](O)C1
The “Percent Effect” value of the first is lower: 3.139% for the first, 6.458% for the second.

Compared with `CC(C)CNC(=O)c1cc(C2CC2)nc2onc(C3CCNCC3)c12`, `O=C(NC1CC1)c1cc(C2CC2)nc2onc(C3CCNCC3)c12` is higher in “Percent Effect” value: 97.28% for the first, 97.57% for the second.

First: O=C(c1cc(-c2ccccc2)nc2onc(C3CC3)c12)N1CC[C@H](O)C1
Second: O=C(c1cc(Cn2cnc3ccccc32)on1)N1CCOCC1
The “Percent Effect” value of the first is higher: -0.1163% for the first, -10.83% for the second.

Going from `CC(C)CNc1nc2c(cc1C(=O)NCC1CC1)CCNCC2` to `Cc1ccc(CNC(=O)c2cc(CN3CCC(O)CC3)on2)s1`, the “Percent Effect” value falls from 3.893% to -1.351%.

Compared with `CCO[C@H]1CO[C@@]2(CCCN(S(=O)(=O)c3ccccc3)C2)C1`, `CS(=O)(=O)N1CCC2(CC1)NCCn1c(-c3ccccc3)cnc12.O=C(O)C(F)(F)F.O=C(O)C(F)(F)F` is higher in “Percent Effect” value: -23.06% for the first, -8.058% for the second.

First: COCC(=O)N1CC[C@]2(O)CCN(C(=O)CCc3ccsc3)C[C@@H]2C1
Second: COCC(=O)N1CC[C@]2(O)CCN(Cc3ccsc3)C[C@@H]2C1
The “Percent Effect” value of the first is higher: 120% for the first, 113.5% for the second.

Going from `COCc1nc(C(=O)N2CCN(Cc3ccsc3)CC2)cs1` to `COCC(=O)N1CCN(C(=O)CCc2ccsc2)CC1`, the “Percent Effect” value rises from -16.22% to -13.91%.

Going from `O=C(CCc1ccsc1)N1CCC(Cc2ccc(CO)cc2)C1` (stereo unspecified) to `CCN(Cc1ccncc1)C1CCCN(C/C=C/c2ccc(F)cc2)C1` (stereo unspecified), the “Percent Effect” value rises from -8.756% to 3.422%.

Compared with `Cn1cnc2c1CCN(Cc1nc(COc3ccc(F)cc3)no1)C2`, `COc1ccc(-c2cnc3n2CCNC32CCN(S(C)(=O)=O)CC2)cc1` is lower in “Percent Effect” value: 1.894% for the first, -5.963% for the second.

Going from `Cc1cccc(N2CCN(CCC(=O)NCc3nnc[nH]3)CC2)c1` to `O=C(NCC1CCCCO1)c1cc(Cn2cnc3ccccc32)[nH]n1` (stereo unspecified), the “Percent Effect” value falls from -0.9949% to -5.339%.

First: CC(C)N1CCC(N2CCCC(C(=O)NCC3(C)COC3)C2)CC1 (stereo unspecified)
Second: Cn1nccc1-c1cnc2n1CCC21CCN(C(=O)C2(C)CC2)CC1
The “Percent Effect” value of the first is lower: -5.464% for the first, 98.02% for the second.

Compared with `Cn1nccc1-c1cnc2n1CCNC21CCN(C(=O)C2(C)CC2)CC1`, `Cn1cc(-c2cnc3n2CCC32CCN(S(C)(=O)=O)CC2)cn1` is lower in “Percent Effect” value: 92.03% for the first, 7.243% for the second.

Compared with `O=S(=O)(NCCn1ccc(-c2cccs2)n1)C1CC1`, `Cc1nc2ccccc2n1Cc1cc(C(=O)NC2CCOC2)no1` (stereo unspecified) is higher in “Percent Effect” value: 1.599% for the first, 107.5% for the second.

Going from `COCCOCCNc1cncc(Br)c1` to `C[C@@H]1CN(C(=O)c2cc(Cn3cnc4ccccc43)on2)C[C@H](C)O1`, the “Percent Effect” value rises from -4.495% to -0.2425%.

Going from `Cc1nc2ccccc2n1Cc1cc(C(=O)N2C[C@@H](C)O[C@@H](C)C2)no1` to `Cc1nc2ccccc2n1Cc1cc(C(=O)N(C)C2CCOC2)n[nH]1` (stereo unspecified), the “Percent Effect” value rises from -14.98% to 98.82%.
